Test results from PubChem BioAssay (NCATS).
Inconclusive results are not listed. Calls of active or inactive are those of the source. Calls follow the shape of the dose curve; as a rule, active = well fitted cell-killing curve with a large enough effect; inconclusive = small, poorly fitted or top-dose-only effect, or effect the other way; inactive = no such curve, though single readings can be large or run the other way.

assay: Quantitative High-Throughput drug screen in 47 multiple myeloma cell lines against the NCATS MIPE library collection: H1112_PLB cell viability assay (AID 1918967; also: nearly all actives have a fitted effect of over 30% in size); conditions: H1112 myeloma cells viability, ATP luminescence, 48 h; series mostly up to 45.8 µM
Description: PI: Beverly A. Mock Ph.D.
Laboratory of Cancer Biology and Genetics,
Center for Cancer Research, National Cancer Institute,
National Institute of Health, Bethesda, Maryland
Drug resistance and disease progression are common in multiple myeloma (MM) patients, underscoring the need for new therapeutic combinations. […] We hypothesized that effective combinations would reduce MYC expression and enhance p16 activity. […] These preclinical data identify potentially useful drug combinations for evaluation in drug-resistant MM and reveal potential mechanisms of combined drug sensitivity.
Described herein is the primary MIPE qHTS used to cherrypick compounds. Validated compounds were then further tested for potential synergistic activiy.
[1] Peat TJ, Gaikwad SM, Dubois W, Gyabaah-Kessie N, Zhang S, Gorjifard S, Phyo Z, Andres M, Hughitt VK, Simpson RM, Miller MA, Girvin AT, Taylor A, Williams D, D'Antonio N, Zhang Y, Rajagopalan A, Flietner E, Wilson K, Zhang X, Shinn P, Klumpp-Thomas C, McKnight C, Itkin Z, Chen L, Kazandijian D, Zhang J, Michalowski AM, Simmons JK, Keats J, Thomas CJ, Mock BA. Drug combinations identified by high-throughput screening promote cell cycle transition and upregulate Smad pathways in myeloma. Cancer Lett. 2023 Aug 1;568:216284. doi: 10.1016/j.canlet.2023.216284. Epub 2023 Jun 24. PMID: 37356470; PMCID: PMC10408729.
SEQUENCE No. (e.g., 1, 2, 3, etc.); […] (e.g., Cells, Incubation, Reagent, etc.); VALUE and DESCRIPTION.
1; Cells; 5 uL; white, solid bottom 1536-well Greiner assay plate.
2; Compounds; 23 nL; Kalypsis pin tool (Wako USA) equipped with a 1536-well pin head to transfer to the assay plates.
3; Incubation; 48 hours; 37C incubation.
4; Reagent;5uL; CellTiter Glo (Promega).
5; Detector; 425V; Luminescence; Viewlux PerkinElmer.
NOTES (numbers refer to Sequence numbers above)
1. The cell-based screening methods employed in this study were like those previously published. Briefly, the corresponding myeloma cell lines were screened in 1,536-well plates with 500 cells, 5-uL per well for inhibition of cell viability (assessed by measuring ATP levels with CellTiterGlo).
2. NCATS MIPE 4.0 library of approved and investigational drugs were added using the Kalypsis pin tool. Wells treated with DMSO only for 100% viability and media only wells for 0% viability were used as controls.
3. The assay plates were covered and incubated for 48 hours in a 37C, 5% CO2 incubator with controlled humidity.
4. After 48 hours, CellTilter-GloTM luminescent substrate mix (Promega) reagent was added to the assay plate and plates we incubated for 5 min at room temperature.
5. Signal was measured as median relative luminescence units on a ViewLux (PerkinElmer) multiplate reader.
[1] Heske CM, Davis MI, Baumgart JT, Wilson K, Gormally MV, Chen L, Zhang X, Ceribelli M, Duveau DY, Guha R, Ferrer M, Arnaldez FI, Ji J, Tran HL, Zhang Y, Mendoza A, Helman LJ, Thomas CJ. Matrix Screen Identifies Synergistic Combination of PARP Inhibitors and Nicotinamide Phosphoribosyltransferase (NAMPT) Inhibitors in Ewing Sarcoma. Clin Cancer Res. 2017 Dec 1;23(23):7301-7311. doi: 10.1158/1078-0432.CCR-17-1121. Epub 2017 Sep 12. PMID: 28899971; PMCID: PMC6636827.
Potency is read from the fitted curve at half-maximal effect.

Question: With CC(C)C[C@H](NC(=O)CNC(=O)c1cc(Cl)ccc1Cl)B(O)O as the molecule, how does the Potency read?
Answer: 105 nM (active)

Question: For Cc1ccc(CN2CCNCC2)cc1NC(=O)CNc1ccc(F)c(F)c1, which Potency is on record?
Answer: inactive

Question: With CNC(=O)c1ccc(N2C(=S)N(c3cnc(C#N)c(C(F)(F)F)c3)C(=O)C23CCC3)cc1F as the molecule, how does the Potency read?
Answer: 833 nM (active)

Question: With Nc1nc(-c2nn(Cc3ccccc3F)c3ncccc23)nc(N)c1N1CCOCC1 as the molecule, how does the Potency read?
Answer: inactive

Question: With Cc1nc2cnc3ccc(C#Cc4cccnc4)cc3c2n1-c1ccc(C(C)(C)C#N)cc1 as the molecule, how does the Potency read?
Answer: 166 nM (active)

Question: For COc1cccc2c(NCc3ccccc3)nc(-n3c(N)nc4ccccc43)nc12, which Potency is on record?
Answer: 7430 nM (active)

Question: With Cc1ccc(-c2ncn(-c3ccc(Nc4nccc(-c5cccc(N6CCOCC6)c5)n4)cc3)n2)cn1 as the molecule, how does the Potency read?
Answer: 105 nM (active)

Question: For CC(O)C1C(=O)N2C(C(=O)O)=C(SC3CNC(C(=O)N(C)C)C3)C(C)C12 (stereo not given), which Potency is on record?
Answer: inactive

Question: Which Potency does the source give for CCC[C@H](NC(=O)C(C#N)=Cc1cccc(Br)n1)c1ccccc1 here?
Answer: 2350 nM (active)

Question: With Cn1cc(-c2[nH]c3cc(NC(=O)[C@H](N)C4CCCCC4)cc4c3c2C=NNC4=O)cn1 as the molecule, how does the Potency read?
Answer: 935 nM (active)

Question: Which Potency does the source give for CCOc1ccccc1OCCNC(C)Cc1ccc(OC)c(S(N)(=O)=O)c1 (stereo not given) here?
Answer: inactive

Question: Which Potency does the source give for c1ccc2c(CCNc3ccc(Nc4ccncc4)cc3)c[nH]c2c1 here?
Answer: 18700 nM (active)

Question: Which Potency does the source give for O=C(NCCS(=O)(=O)c1ccc(C(F)(F)F)cn1)c1ccc(Cl)cc1 here?
Answer: inactive

Question: Which Potency does the source give for Cc1ccc(C(=O)Nc2ccc(CN3CCN(C)CC3)c(C(F)(F)F)c2)cc1C#Cc1cnc2cccnn12 here?
Answer: 2090 nM (active)

Question: Which Potency does the source give for Cc1c(C)n(Cc2ccc(-c3ccccc3C(=O)O)cc2)c2ccc(C(=O)N[C@@H](C)c3ccc([N+](=O)[O-])cc3)cc12 here?
Answer: 18700 nM (active)

Question: Which Potency does the source give for CS(=O)(=O)c1ccc(-c2cnc(N)c(C(=O)Nc3ccccc3)n2)cc1 here?
Answer: 4180 nM (active)

Question: With C#Cc1cccc(Nc2ncnc3cc(OC)c(OCCCCCCC(=O)NO)cc23)c1 as the molecule, how does the Potency read?
Answer: 296 nM (active)

Question: With C=CC(=O)Nc1cc2c(Nc3ccc(F)c(Cl)c3)ncnc2cc1OCCCN1CCOCC1 as the molecule, how does the Potency read?
Answer: 4690 nM (active)

Question: With CNC(=O)c1c(F)cccc1Nc1nc(Nc2cc3c(cc2OC)CCN3C(=O)CN(C)C)nc2[nH]ccc12 as the molecule, how does the Potency read?
Answer: 1870 nM (active)

Question: For CC(C)(C)c1cnc(CSc2cnc(NC(=O)C3CCNCC3)s2)o1, which Potency is on record?
Answer: 469 nM (active)

Question: Which Potency does the source give for C[C@@H](Oc1cc(-c2cnn(C3CCNCC3)c2)cnc1N)c1c(Cl)ccc(F)c1Cl here?
Answer: 11800 nM (active)

Question: For CN(C)CCCN=c1c2ccccc2n(C)c2[nH]c(=O)n(C)c(=O)c12, which Potency is on record?
Answer: 16600 nM (active)

Question: Which Potency does the source give for O=C(C=Cc1cccnc1)NCCCCC1CCN(C(=O)c2ccccc2)CC1 here?
Answer: 13.2 nM (active)

Question: With Cc1cn2c(-c3cn[nH]c3)cnc2c(Nc2ccc(C(=O)N3CCNCC3)cc2F)n1 as the molecule, how does the Potency read?
Answer: 20900 nM (active)

Question: For O=C(NC1CCNCC1)c1[nH]ncc1NC(=O)c1c(Cl)cccc1Cl, which Potency is on record?
Answer: 1050 nM (active)

Question: For CN1CCN(Cc2ccc(NC(=O)Nc3ccc(Oc4cc(NC(=O)C5CC5)ncn4)cc3)cc2C(F)(F)F)CC1, which Potency is on record?
Answer: 148 nM (active)

Question: Which Potency does the source give for CC1(C)O[C@@H]2C[C@@H]3[C@H]4C[C@@H](F)C5=CC(=O)C=C[C@]5(C)[C@@]4(F)[C@@H](O)C[C@]3(C)[C@]2(C(=O)CO)O1 here?
Answer: inactive

Question: For Nc1nccc(Oc2ccc(NC(=O)c3c[nH]cc(-c4ccc(F)cc4)c3=O)cc2F)c1Cl, which Potency is on record?
Answer: 20900 nM (active)

Question: With C[C@@H]1COC(Nc2ccc3ncnc(Nc4ccc(OCc5nccs5)c(Cl)c4)c3c2)=N1 as the molecule, how does the Potency read?
Answer: 1320 nM (active)

Question: Which Potency does the source give for CC(C)c1nn(-c2c(Cl)cccc2Cl)c2nc(Cc3ccc(OCCO)cc3)[nH]c(=O)c12 here?
Answer: 235 nM (active)

Question: With COc1cccc(-c2ccc(NC(=O)C3=C(C(=O)O)CCC3)c(F)c2)c1 as the molecule, how does the Potency read?
Answer: inactive

Question: With COc1ccc(C=Cc2cc(OC)c(OC)c(OC)c2)cc1O as the molecule, how does the Potency read?
Answer: inactive

Question: With N#Cc1c(O)c2c(-c3ccc(-c4ccccc4O)cc3)csc2[nH]c1=O as the molecule, how does the Potency read?
Answer: inactive

Question: Which Potency does the source give for COc1cc(C)c(Sc2cnc(NC(=O)c3ccc(CNC(C)C(C)C)cc3)s2)cc1C(=O)N1CCN(C(C)=O)CC1 (stereo not given) here?
Answer: 14800 nM (active)

Question: Which Potency does the source give for CCCCCN(CCC12CC3CC(CC(C3)C1)C2)C(=O)NCCCc1ccncc1 here?
Answer: 18700 nM (active)

Question: With Cc1cnc(Nc2ccc(F)cc2Cl)nc1-c1c[nH]c(C(=O)N[C@H](CO)c2cccc(Cl)c2)c1 as the molecule, how does the Potency read?
Answer: 16600 nM (active)

Question: Which Potency does the source give for CN(c1ncccc1CNc1nc(Nc2ccc3c(c2)CC(=O)N3)ncc1C(F)(F)F)S(C)(=O)=O here?
Answer: 5900 nM (active)

Question: Which Potency does the source give for CCN(CC)CCNC(=O)c1ccc2nc(-c3ccccc3)c(-c3ccc(CN4CCC(n5c(=O)[nH]c6ccccc65)CC4)cc3)nc2c1 here?
Answer: 833 nM (active)

Question: For Cn1c2cc(S(C)=O)sc2c2cnn(Cc3cccc(N)c3)c(=O)c21 (stereo not given), which Potency is on record?
Answer: inactive

Question: Which Potency does the source give for COC(=O)C1=C(C)NC(C)=C(C(=O)OCCN2CCN(C(c3ccccc3)c3ccccc3)CC2)C1c1cccc([N+](=O)[O-])c1 (stereo not given) here?
Answer: inactive
